Test results published in PubChem BioAssay (NCI).
The panel holds about 83,000 compounds, 20% with a hit somewhere; the sample as a whole holds those more often.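 96-well plates, one dose, 48 hours. Percent growth reported; active if below 10.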 Unmarked numbers belong to inactive results. Activity calls are given as the source filed them.

tested on: A549/ATCC NSCLC; assay: NCI-60 one-dose screen, 48 h (100 = growth as untreated, 0 = no growth, -100 = all killed); conditions: 10 µM unless noted
Procedure: Growth inhibition of the A549/ATCC human Non-Small Cell Lung tumor cell line is measured as a screen for anti-cancer activity. Cells are grown in 96 well plates and exposed to the test compound for 48 hours. Compounds are tested at a single concentration, which is 10^-5 M for most compounds. The reported endpoint is percent growth (GI% or GIPRCNT), where numbers from 0 - 100% represent growth inhibition, and numbers from -100% - 0 represent cell death. For example, a value of 40 represents 60% growth inhibition. A value of 0 means no net growth occurred over the course of the experiment. A value of -40 indicates 40% of cells at the beginning of the experiment died by the end of the experiment. A value of -100 means all cells are dead at the end of the experiment.
NCI-60 Human Tumor Cell Lines Screen was performed using the standard one-dose NCI protocol, which is described in more detail at https://dtp.cancer.gov/discovery_development/nci-60/default.htm.
Compounds with GIPRCNT values below 10 were considered active. Activity score was based on GIPRCNT using the following formula: […]
Score is 0 for GIPRCNT values of 100 or above, 50 for GIPRCNT values of 0, and 100 for GIPRCNT values of -100.

| Compound | growth |
| --- | --- |
| O1[As]2O[As]3O[As]1O[As](O2)O3 | 37.8% |
| c1ccc(CCN2CCCCC2Cc2ccccc2)cc1 (stereo not given) | 96.2% |
| O=C(NCc1ccc([N+](=O)[O-])cc1)Nc1ccc(S(=O)(=O)F)cc1 | 75% |
| CC1COC(=O)C1 (stereo not given) | 101% |
| CCCCNCCc1ccccn1 | 100% |
| CN1CC2CCC(C1)C2=O | 102% |
| OB([O][Hg][c]1ccccc1)[O][Hg][c]1ccccc1 | 24% |
| Oc1c(Br)cc(Br)cc1Br.[Cu+2] | 98% |
| Nc1ccc(N)c2c1Oc1ccccc1O2 | 107% |
| CCOc1c(Cl)cc(CNC(C)C(O)c2ccccc2)cc1OC (stereo not given) | 29.3% |
| COc1ccc(/C=C\c2cc(OC)c(OC)c(OC)c2)cc1N/C=C\C(=O)c1c[nH]c2ccccc12 | 28.4% |
| CC(=O)O[C@H]1CCC2(C)C(=CCC3C2CCC2(C)/C(=N/OC(=O)c4ccc(N(CCCl)CCCl)cc4)CCC32)C1 (stereo not given in full) | 2.05% (active) |
| CC(C)C1c2ccc(O)cc2Oc2nc(N)c(C#N)c(N)c21 (stereo not given) | 91.4% |
| CC[C@@H](C)/C=C(C)/C=C/C(=O)c1c(O)c(-c2ccc(O)cc2)cn(O)c1=O | 3.85% (active) |
| O=S(=O)(c1ccc(Cl)cc1)C(Cl)(Cl)Cl | 56.6% |
| COc1c(O)c2c3c(c1OC)-c1ccccc1CC3N(C)CC2 (stereo not given) | 103% |
| C/C(=C\C(=O)O[C@H]1[C@@H]2[C@H](C)CC[C@H]2[C@]2(C)O[C@@]1(C1CCCCC1)C[C@H]2OC(=O)CO)c1ccccc1 | 40.8% |
| S=P(NC1CCCCC1)(N1CC1)N1CC1 | 101% |
| Oc1ccc(Br)cc1CN1CCN(Cc2ccc(Cl)cc2)CC1 | 62.3% |
| CNC(=O)Oc1cccc(OC)c1 | 106% |

| Compound | growth |
| --- | --- |
| COc1cc(/C=C\c2cc(OC)c(OC)c(OC)c2)cc(N/C=C\C(=O)c2ccc(OC(F)(F)F)cc2)c1OC | 19.4% |
| CC(=O)C1C(=O)N(C)C(=O)N(C)C1=O | 96.1% |
| COC(=O)C(=[N+]=[N-])C(=O)OC | 99.3% |
| O=C1NC2(CCNCC2)Nc2ccccc21 | 69.1% |
| CCOc1cc(/C=N\Nc2nnc(C)n2N)c(C)cc1N(CCCl)CCCl | 14.5% |
| CCC1CN1P(=O)(OCCOC)N1CC1CC (stereo not given) | 101% |
| CC1(C)N=C(N)N=C(N)N1c1ccc(CCC(=O)Nc2cccc(S(=O)(=O)F)c2)cc1 | 44.6% |
| COc1ccc(C(=O)c2ccc([As]=O)cc2)cc1 (stereo not given) | -71.8% (active) |
| N#[N+]c1nc2nc(N)[nH]c(=O)c2[nH]1 | 89.8% |
| [N-]=[N+]=NC(C(=O)O)c1ccccc1 (stereo not given) | 95.2% |
| CC(C)(C)NCC(O)c1ccccc1Cl (stereo not given) | 11.5% |
| C=CC(=O)NC(O)C(Cl)(Cl)Cl (stereo not given) | 103% |
| Cc1cc(CCl)c(C)cc1CCl | 55% |
| O=C(CC1(O)C(=O)Nc2ccc(F)cc21)c1ccc(C(=O)NCC2CCC3(CC2)OOC2(CCCCC2)OO3)cc1 (stereo not given) | -66.5% (active) |
| COc1cccc2c1C(=O)c1c(O)c3c(c(O)c1C2=O)CC(O)(/C(C)=N/NC(=O)CCC(=O)N/N=C(\C)C1(O)Cc2c(O)c4c(c(O)c2C(OC2CC(N)C(O)C(C)O2)C1)C(=O)c1c(OC)cccc1C4=O)CC3OC1CC(N)C(O)C(C)O1 (stereo not given) | -30% [5 µM] (active) |
| O=C(CCF)c1ccc(O)cc1 | 101% |
| Cc1ccc(C(=O)C2CN(C)CCC2(O)c2ccc(C)cc2)cc1 (stereo not given) | 104% |
| O=[N+]([O-])c1cccc([As]=[As]c2cccc([N+](=O)[O-])c2)c1 (stereo not given) | -75.2% (active) |
| O=C(CI)Nc1ccc(Br)cc1 | 90.9% |
| CCCC(C)(C)c1ccc2c(c1)OC(C)(C)[C@@H]1CC=C(C)C[C@@H]21 | 88.2% |
